This note sets out measurements from PubChem BioAssay (EPA / NIEHS).

By AC50 is commonly meant the midpoint of the concentration-response curve, whichever way the signal moves.

SMILES strings stand for the structures. Activity calls are given as the source filed them. Rule for the calls: active = hit-call score of the fitted dose curve at least 0.9, where 1 is the maximum; inactive = score below 0.9.

Read-out in assay [1]: Interleukin-8 (IL8), CXCL8 (gene 3576)
In words: BSK_CASM3C_IL8: BioMAP Diversity Plus: CASM3C Assay for Interleukin-8 (IL8) Biomarker Activity (AID 2283042).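 Note: IL-8 protein level quantified by ELISA.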 The following applies: primary human coronary artery smooth muscle cells; actives raise or lower the signal.

Read-out in assay [2]: Human Leukocyte Antigen - DR isotype (HLADR), HLA-DRA (gene 3122)
In words: BSK_CASM3C_HLADR: BioMAP Diversity Plus: CASM3C Assay for Human Leukocyte Antigen - DR isotype (HLADR) Biomarker Activity (AID 2283043).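 Note: cell-surface HLA-DR protein level quantified by ELISA.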 The settings on record: primary human coronary artery smooth muscle cells; actives raise or lower the signal.

Read-out in assay [3]: Macrophage colony-stimulating factor (MCSF), CSF1 (gene 1435)
In words: BSK_CASM3C_MCSF: BioMAP Diversity Plus: CASM3C Assay for Macrophage colony-stimulating factor (MCSF) Biomarker Activity (AID 2283044).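 Note: M-CSF protein amount quantified by ELISA after 24 h exposure.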 The settings on record: primary human coronary artery smooth muscle cells; actives raise or lower the signal.

Read-out in assay [4]: Low-density lipoprotein receptor (LDLR), LDLR (gene 3949)
In words: BSK_CASM3C_LDLR: BioMAP Diversity Plus: CASM3C Assay for Low-density lipoprotein receptor (LDLR) Biomarker Activity (AID 2283045).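 Note: LDLR protein level on the cell surface quantified by ELISA.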 The settings on record: primary human coronary artery smooth muscle cells; actives raise or lower the signal.

Read-out in assay [5]: Monocyte Chemoattractant Protein-1 (MCP1), CCL2 (gene 6347)
In words: BSK_CASM3C_MCP1: BioMAP Diversity Plus: CASM3C Assay for Monocyte Chemoattractant Protein-1 (MCP1) Biomarker Activity (AID 2283046).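 Note: MCP-1 level quantified by ELISA 24 h after dosing.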 The settings on record: primary human coronary artery smooth muscle cells; actives raise or lower the signal.

Assay [6] is described as follows: BSK_CASM3C_Proliferation: Cell Proliferation Assessment in the BioMAP Diversity Plus: CASM3C Assay (AID 2283047).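 Note: sulforhodamine B total protein stain as relative cell number at 560 nm; sub-confluent cells exposed 48 h before staining; fitted both ways against DMSO so gain or loss of cell number.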 The following applies: primary human coronary artery smooth muscle cells.
Read-out in assay [7]: Monokine induced gamma interferon (MIG), CXCL9 (gene 4283)
The assay can be described thus: BSK_CASM3C_MIG: BioMAP Diversity Plus: CASM3C Assay for Monokine induced gamma interferon (MIG) Biomarker Activity (AID 2283048).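 Note: MIG protein level measured by ELISA.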 The settings on record: primary human coronary artery smooth muscle cells; actives raise or lower the signal.

Read-out in assay [8]: serum amyloid A (SAA), SAA1 (gene 6288)
The assay can be described thus: BSK_CASM3C_SAA: BioMAP Diversity Plus: CASM3C Assay for serum amyloid A (SAA) Biomarker Activity (AID 2283049).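 Note: SAA protein level quantified by ELISA.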 The settings on record: primary human coronary artery smooth muscle cells; actives raise or lower the signal.

Assay [9] can be described thus: BSK_CASM3C_SRB: Viability Assessment in the BioMAP Diversity Plus: CASM3C Assay (AID 2283050).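 Note: total protein by SRB staining as cytotoxicity measure in parallel cultures; cells exposed to compound for 24 h.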 The settings on record: primary human coronary artery smooth muscle cells.
Read-out in assay [10]: Thrombomodulin, THBD (gene 7056)
The assay can be described thus: BSK_CASM3C_Thrombomodulin: BioMAP Diversity Plus: CASM3C Assay for Thrombomodulin Biomarker Activity (AID 2283051).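 Note: thrombomodulin protein level measured by ELISA 24 h after dosing.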 The settings on record: primary human coronary artery smooth muscle cells; actives raise or lower the signal.

`COc1ccc(-c2ccccc2)cc1NNC(=O)OC(C)C`: the outcome in [1], in [2], in assay [3], in assay [4], in [5] and in [6] was inactive. Further, the outcome in assay [7], in assay [8], in [9] and in assay [10] was inactive.

Turning to `Cc1c(COC(=O)[C@@H]2[C@H](/C=C(\Cl)C(F)(F)F)C2(C)C)cccc1-c1ccccc1`, the result in [1], in assay [2], in [3], in [4], in assay [5] and in [6] was inactive. Also, the result in assay [7], in assay [8] and in [9] was inactive. The AC50 in [10] is 18.1 µM (active).

On to `CC(C)Oc1cccc(NC(=O)c2ccccc2C(F)(F)F)c1`, for which the outcome in assay [1], in assay [2], in [3], in [4], in assay [5] and in assay [6] was inactive. For the same molecule, the outcome in assay [7], in assay [8], in [9] and in assay [10] was inactive.

Regarding `CN/C(=N\[N+](=O)[O-])NCc1cnc(Cl)s1`, the outcome in assay [1], in assay [2], in assay [3], in [4], in [5] and in [6] was inactive. The outcome in assay [7], in [8], in assay [9] and in [10] was inactive.

Take `N#Cc1c(Cl)cccc1Cl`: the result in assay [1], in assay [2], in assay [3], in [4], in [5] and in assay [6] was inactive. The result in assay [7], in assay [8], in assay [9] and in assay [10] was inactive.

In the case of `COc1cc(OC)nc(NC(=O)NS(=O)(=O)c2ncccc2OCC(F)(F)F)n1`, the outcome in assay [1], in assay [2], in assay [3], in [4], in assay [5] and in assay [6] was inactive. For the same molecule, the outcome in [7], in assay [8], in assay [9] and in assay [10] was inactive.

Consider `CC(C)NC(=O)N1CC(=O)N(c2cc(Cl)cc(Cl)c2)C1=O`, for which the result in [1], in assay [2], in assay [3], in assay [4], in assay [5] and in [6] was inactive. Moreover, the outcome in [7], in [8], in assay [9] and in assay [10] was inactive.

Regarding `Cn1c(-c2ccccc2)cc(-c2ccccc2)[n+]1C`, the result in [1], in assay [2], in assay [3], in assay [4], in assay [5] and in assay [6] was inactive. Further, the result in [7], in assay [8], in [9] and in assay [10] was inactive.

For the molecule `C=CCOC(=O)C(C)(C)OC(=O)c1cc(-n2c(=O)cc(C(F)(F)F)n(C)c2=O)ccc1Cl`, the outcome in assay [1], in assay [2], in [3], in assay [4], in [6] and in assay [7] was inactive. Further, the outcome in assay [9] and in assay [10] was inactive. The AC50 in assay [5] was 12.9 µM (active); in [8], 0.859 µM (active).

Turning to `CCOc1nc(F)cc2nc(S(=O)(=O)Nc3c(Cl)cccc3Cl)nn12`, the outcome in assay [1], in [2], in [3], in [4], in [5] and in assay [6] was inactive. The result in [7], in assay [8], in [9] and in assay [10] was inactive.

For the molecule `COP(=O)(OC)O/C(C)=C/C(=O)N(C)C`, the result in assay [1], in assay [2], in assay [3], in [4], in assay [5] and in assay [6] was inactive. Further, the outcome in [7], in assay [8], in assay [9] and in assay [10] was inactive.

Regarding `COC(=O)N(C(=O)N1CO[C@@]2(C(=O)OC)Cc3cc(Cl)ccc3C2=N1)c1ccc(OC(F)(F)F)cc1`, the result in [1], in assay [2], in [3], in [4], in assay [5] and in assay [7] was inactive. In addition, the outcome in assay [8], in [9] and in assay [10] was inactive. Besides, the concentration at half-maximal activity (AC50) in assay [6] is 12.4 µM (active).

On to `CCOP(=O)(OCC)Oc1nc(Cl)c(Cl)cc1Cl`, for which the result in assay [1], in [2], in assay [3], in [4], in [5] and in assay [6] was inactive. Besides, the outcome in assay [7], in assay [8] and in [9] was inactive. In addition, in assay [10], the AC50 was 0.297 µM (active).

As to `CCC(C)n1c(=O)[nH]c(C)c(Br)c1=O` (stereo not given), the result in [1], in assay [2], in assay [3], in assay [4], in assay [5] and in assay [6] was inactive. For the same molecule, the outcome in assay [7], in assay [8], in assay [9] and in [10] was inactive.

Turning to `COCC(C)N(C(=O)CCl)c1c(C)csc1C` (stereo not given), the result in assay [1], in [2], in assay [3], in assay [4], in [5] and in assay [6] was inactive. For the same molecule, the result in assay [7], in [8], in assay [9] and in assay [10] was inactive.

Take `Nc1cnn(-c2ccccc2)c(=O)c1Cl`: the result in assay [1], in [2], in assay [3], in assay [4], in assay [5] and in assay [6] was inactive. In addition, the outcome in assay [7], in [8], in assay [9] and in assay [10] was inactive.

As to `CCCN(CC)CC1COC2(CCC(C(C)(C)C)CC2)O1` (stereo not given), the outcome in [1], in assay [2], in assay [3], in assay [4], in assay [5] and in assay [7] was inactive. Besides, the result in assay [8], in assay [9] and in assay [10] was inactive. Further, the concentration at half-maximal activity (AC50) in [6] is 7.08 µM (active).

Consider `CCCCOCN(C(=O)CCl)c1c(CC)cccc1CC`, for which the AC50 in [1] was 5.08 µM (active); in assay [2] it was 26.1 µM (active); in [3], 28.8 µM (active); in assay [5] it was 33.2 µM (active); in [6], 27.4 µM (active); in [9], 31.4 µM (active). The AC50 in [10] is 5.46 µM (active). Besides, the result in assay [4], in assay [7] and in assay [8] was inactive.
